Several values for one entry are separate records, joined by “and”; a condition that tells them apart may be missing. Equal values may be shown once.
Assays:
[1] = system: Human papillomavirus type 1a protein E7 (residues 44-93); assay: HPV1a E7 fragment binders on microarrays, primary screen, biochemical, small-molecule microarray, residues 44-93, 635 nm fluorescence (AID 1108); details: small-molecule microarray binding, fluorescence 635 nm; higher = more signal;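 further: E7 fragment applied at 1 µg/mL in TBST for 1 h at 4 C; score combines spot fluorescence with its signal to noise ratio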
[2] = modulators of HCV replicon luciferase signal, primary screen, HCV replication inhibitor project, Huh7 cells, luciferase reporter (AID 1109); details: 48 h, higher = more signal;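 further: huh7 hepatoma cells harbouring a luciferase neomycin HCV replicon reporter; luciferase luminescence as measure of HCV replicon replication; test concentration not given here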
[3] = target: Left-right determination factor 2 (Homo sapiens) (UniProt O00292); assay: LEFTY2 binders on small-molecule microarrays, primary screen, biochemical, small-molecule microarray, 635 nm fluorescence scan (AID 1110); details: LEFTY2 binding, higher = more signal
Left-right determination factor 2 (Homo sapiens), sequence (O00292 whole entry, looked up): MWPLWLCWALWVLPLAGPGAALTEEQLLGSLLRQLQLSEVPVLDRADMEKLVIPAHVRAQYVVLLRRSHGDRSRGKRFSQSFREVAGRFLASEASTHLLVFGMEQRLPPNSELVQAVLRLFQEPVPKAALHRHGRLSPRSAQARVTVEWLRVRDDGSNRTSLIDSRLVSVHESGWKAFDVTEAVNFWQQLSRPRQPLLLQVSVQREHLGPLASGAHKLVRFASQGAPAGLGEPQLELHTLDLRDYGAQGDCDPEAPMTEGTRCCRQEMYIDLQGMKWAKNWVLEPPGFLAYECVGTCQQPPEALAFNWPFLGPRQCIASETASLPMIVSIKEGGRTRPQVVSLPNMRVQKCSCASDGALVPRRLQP

[4] = target: Calmodulin-1 (Homo sapiens) (UniProt P0DP23); assay: CALM1 binders on microarrays, EGTA buffer, profiling panel, biochemical, small-molecule microarray, Cy5-labelled CALM1 (AID 1111); details: Cy5-CALM1 binding fluorescence, higher = more signal;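 further: labelled calmodulin applied in Tris saline Tween buffer holding calcium plus EGTA and DTT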
[5] = target: Calmodulin-1 (Homo sapiens) (UniProt P0DP23); assay: calcium-bound CALM1 binders on microarrays, profiling panel, artefact control for SMM control-protein annotation, biochemical, small-molecule microarray, Cy5-labelled CALM1, plus calcium (AID 1112); details: Cy5-CALM1 binding fluorescence, higher = more signal;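 further: score merges spot fluorescence with signal to noise from triplicate slides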
[6] = small-molecule microarray binders of probe aWnt5a, primary screen, biochemical, biotinylated probe, 635/667 nm fluorescence (AID 1113); details: higher = more signal;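 further: score merges 667 nm fluorescence intensity with signal-to-noise per printed feature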
[7] = small-molecule microarray binders of probe aShh, primary screen, biochemical, biotinylated probe, 635/667 nm fluorescence (AID 1114); details: higher = more signal;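 further: probe is biotin-labelled aShh protein from a stem cell growth factor screen; measures binding of labelled protein to compounds printed on the slide; score merges feature fluorescence at 667 nm with signal-to-noise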
[8] = small-molecule microarray binders of probe aNog, primary screen, biochemical, biotinylated probe, 635/667 nm fluorescence (AID 1115); details: higher = more signal;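 further: probe is biotinylated aNog protein used at 0.15 µg/mL for 1 h at 4 C; z-score combines 667 nm fluorescence of each spot with its signal to noise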
[9] = target: Torsin-1A-interacting protein 1 (Homo sapiens) (UniProt Q5JTV8); assay: LAP1 binders from COS7 cell lysate, primary screen, small-molecule microarray, 635/667 nm fluorescence (AID 1116); details: COS7-hLAP1 lysate binding, 635 nm fluorescence, higher = more signal
Torsin-1A-interacting protein 1 (Homo sapiens), sequence (Q5JTV8 whole entry, looked up): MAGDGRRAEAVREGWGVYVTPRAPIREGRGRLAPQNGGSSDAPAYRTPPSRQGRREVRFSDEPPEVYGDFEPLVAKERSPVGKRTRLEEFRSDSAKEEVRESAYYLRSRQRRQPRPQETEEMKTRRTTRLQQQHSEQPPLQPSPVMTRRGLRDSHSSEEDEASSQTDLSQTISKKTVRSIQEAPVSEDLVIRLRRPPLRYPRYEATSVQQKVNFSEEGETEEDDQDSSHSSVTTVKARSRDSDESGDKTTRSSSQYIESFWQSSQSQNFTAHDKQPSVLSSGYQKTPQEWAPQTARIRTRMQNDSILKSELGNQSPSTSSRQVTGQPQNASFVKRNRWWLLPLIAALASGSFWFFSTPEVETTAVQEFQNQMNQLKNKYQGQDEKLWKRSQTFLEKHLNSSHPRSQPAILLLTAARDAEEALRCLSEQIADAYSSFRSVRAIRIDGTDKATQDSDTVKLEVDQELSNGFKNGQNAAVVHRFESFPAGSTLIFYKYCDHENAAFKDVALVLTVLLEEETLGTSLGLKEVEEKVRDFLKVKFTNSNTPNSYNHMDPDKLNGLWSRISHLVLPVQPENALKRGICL

[10] = target: Alpha-bungarotoxin (Bungarus multicinctus) (UniProt P60615); assay: alpha-bungarotoxin binders on microarray, profiling panel, artefact control for SMM control protein annotation, biochemical, small-molecule microarray, Alexa647 label, 635/667 nm fluorescence (AID 1117); details: alpha-BTX-A647 binding fluorescence, higher = more signal
Alpha-bungarotoxin (Bungarus multicinctus), sequence (P60615 whole entry, looked up): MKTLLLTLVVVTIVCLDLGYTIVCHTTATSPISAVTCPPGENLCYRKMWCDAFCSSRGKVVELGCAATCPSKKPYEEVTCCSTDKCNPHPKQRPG

| SMILES | composite z-score [1] | z-score [2] | composite z-score [3] | composite z-score [4] | composite z-score [5] | composite z-score [6] | composite z-score [7] | composite z-score [8] | composite z-score [9] | composite z-score [10] |
| --- | --- | --- | --- | --- | --- | --- | --- | --- | --- | --- |
| C=CCN(Cc1ccccc1)C(=O)C1N(CCOCCO)C(=O)C2C(C(=O)O)C3C=CC21O3 (stereo not given) | -0.445 and -0.308 | 0.0184 and -0.0316 | -3 and -3.39 | -0.711 and -0.795 | 0.473 and -0.0792 | -0.228 and -0.208 | -0.138 and -0.276 | 0.238 and -0.341 | 3.99 and -0.887 | -2.86 and -1.73 |
| C=CCN(CCCC)C(=O)C1N(C(C)(C)CO)C(=O)C2C(C(=O)O)C3C=CC21O3 (stereo not given) | -1.32 and -1.36 | -0.299 and 0.145 | -3.24 and -2.31 | -0.742 and -0.335 | 1.1 and 0.491 | -0.297 and -0.169 | -0.0626 and -0.23 | -0.0094 and 0.125 | -1.24 and -2.03 | -1.41 and -0.821 |
| C=CCN(C(=O)C1N(c2c(Cl)cccc2CO)C(=O)C2C(C(=O)O)C3C=CC21O3)C(C)(C)C (stereo not given) | -0.375 and -1.73 | -0.892 and -0.519 | -2.64 and -2.81 | -0.68 and -0.347 | -0.0519 and 0.673 | -0.334 and -0.28 | -0.544 and -0.123 | 0.793 and -0.124 | -0.879 and -1.71 | -1.09 and -1.44 |
| C=CCN(Cc1ccccc1)C(=O)C1N(CCCCCCO)C(=O)C2C(C(=O)O)C3C=CC21O3 (stereo not given) | -0.352 and -1.02 | 0.0022 and 0.118 | -2.37 and -4.16 | -0.326 and -0.505 | 0.498 and 0.722 | -0.219 and -0.332 | -0.0709 and -0.0035 | -0.0211 and -0.316 | 0.193 and 0.0816 | -1.13 and -1.12 |
| C=CCN(CCCCC)C(=O)C(c1cccs1)N(C(=O)/C=C\C(=O)O)c1ccc(CCO)cc1 (stereo not given) | 0.0979 and -0.457 | -0.779 and -0.741 | -3.06 and -2.73 | -0.783 and -0.531 | 0.0708 and 0.542 | -0.284 and -0.211 | 0.289 and -0.154 | -0.23 and -0.241 | -0.755 and -0.0484 | -0.89 and -0.874 |
| C=CCN1C(=O)[C@]2(O[C@H](CCn3cc(CCO)nn3)[C@@H]([Si](C)(C)c3ccc(OC)cc3)[C@@H]2C)c2cc(N3C(=O)c4cccc5cccc3c45)ccc21 | 1.33 and 0.725 | -5.11 and -5.13 | 0.238 and -0.0491 | 0.345 and 0.772 | -0.0218 and 0.227 | -0.0203 and 0.0079 | 0.0048 and 0.14 | -0.136 and -0.0115 | 1.11 and 0.749 | 0.334 and 0.366 |
| CO[C@H]1COC(=O)[C@H](C)NC(=O)CC=C[C@@H](C)[C@H](OC)COC(=O)CC=C[C@@H]1C | -1.05 | -0.885 | 0.955 | -0.884 | -0.822 | -0.0944 | -0.0337 | -0.198 | 0.169 | -0.0006 |
| Cc1ccc(S(=O)(=O)N[C@H]2COC(=O)[C@@H](Cc3ccccc3)NC(=O)[C@@H](C)COC(=O)CC=C[C@@H]2C)cc1 | -1.28 and 0.123 | 1.41 and -1.89 | 0.839 and 0.546 | -0.233 and -0.354 | -0.372 and -0.879 | -0.1 and -0.0912 | 0.0494 and -0.138 | -0.122 and -0.038 | 0.15 and -0.0849 | 0.423 and -0.1 |

— PubChem BioAssay
